# Laboratory results taken from the supplement of paper PMC3334620.
# In all, about 33,000 sequences were measured (“E-score (-0.5 to 0.5)”: median about -0.013, highest 2% from about 0.3 on). What follows is part of a selection rich in the highest values, with near analogues and random picks from the rest.
# Biological target: T1, Msn1 (UniProt P22148)
# T1 sequence: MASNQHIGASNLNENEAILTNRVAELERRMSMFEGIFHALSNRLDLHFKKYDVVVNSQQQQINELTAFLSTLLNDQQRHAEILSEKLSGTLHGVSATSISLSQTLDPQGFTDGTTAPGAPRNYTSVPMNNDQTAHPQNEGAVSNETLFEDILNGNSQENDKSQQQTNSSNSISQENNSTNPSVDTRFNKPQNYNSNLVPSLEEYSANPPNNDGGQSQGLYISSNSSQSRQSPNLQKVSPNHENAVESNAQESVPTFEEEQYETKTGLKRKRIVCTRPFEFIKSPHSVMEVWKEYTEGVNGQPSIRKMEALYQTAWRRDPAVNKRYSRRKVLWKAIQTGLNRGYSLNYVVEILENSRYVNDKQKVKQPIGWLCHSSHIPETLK
# Experiment: PBM E-score (8-mer binding enrichment) (E-score (-0.5 to 0.5)); higher = stronger / more preferred TF binding
# Settings: protein concentration: 200 nM; construct: GST-full length
# Protocol: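 Universal 'all 10-mer' protein binding microarrays (Agilent AMADID 015681) probed with GST-tagged S. cerevisiae TFs (full-length or DBD) made by in vitro transcription/translation (PURExpress), about 100-200 nM. Bound TF was detected with fluorescent anti-GST. Each ungapped 8-mer (which stands for itself and its reverse complement) is scored by the PBM enrichment score (E-score), a modified Wilcoxon-Mann-Whitney statistic from -0.5 to +0.5, computed with the Universal PBM Analysis Suite. Scale: above 0.35 generally sequence-specific binding.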
row,Sequence,PBM E-score
1,GGCGACAA,0.069
2,AAACAGGG,0.09
3,AGAATGTC,0.459
4,GATATGTA,0.12
5,CTCAGACA,0.317
6,AAAGACAG,0.193
7,ACATTTTG,0.34
8,CCTCCTGA,-0.153
9,CCTGATAC,0.12
10,AATGTCTC,0.463
11,CCGAGACC,-0.0572
12,CCCTGCCG,-0.254
13,TACTCGAA,-0.00961
14,AAGTCCTC,0.244
15,GGTGTCGA,-0.0245
16,AAATATAC,0.0952
17,CGTGGACC,-0.0578
18,CTAATGTA,0.143
19,GATTCCGC,0.0634
20,ATATGTTA,-0.0436
21,CTTGGACC,-0.163
22,GTCCGGGA,0.336
23,CGTGGCAC,0.0166
24,AATACATG,0.0057
25,CATTTGCC,-0.00883

row,Sequence,PBM E-score
1,GCGGACAC,0.162
2,CGTGACAG,0.0649
3,CAATAGCA,-0.168
4,ACGGACTC,0.00234
5,ACGACTCC,-0.181
6,CTGTCTTA,0.181
7,AGATGTGA,-0.0694
8,ATCCGGAC,0.297
9,AACATACC,0.107
10,CACATGTC,0.431
11,GATTAATA,0.143
12,AAATTTGT,0.363
13,GAGGACTC,-0.078
14,ACACAAAA,0.296
15,GAGTGTGC,0.0104
16,CGGTACAC,0.123
17,AAGTCTTG,0.0419
18,AGGTAACA,0.113
19,GAATGTAA,-0.0699
20,GGGACACC,0.185
21,AATTCCTC,-0.0412
22,ATGTCACG,0.31
23,ATTATGTC,0.367
24,AGGGCCAT,-0.246
25,GCGACAGA,0.144

row,Sequence,PBM E-score
1,CTTGGACA,0.44
2,GTAGGAGA,-0.204
3,AACGACAA,0.262
4,ACAAACAG,0.276
5,GATGGGGA,-0.143
6,CCGGACAC,0.288
7,GACATGAC,0.335
8,CTAGCGCA,-0.153
9,CAACGACG,-0.0172
10,AAGCCGCA,-0.0983
11,AAAAATGT,0.335
12,ATGTGTCC,0.438
13,ATCATGTC,0.278
14,AGCAGTTG,-0.0796
15,ACAAAAAG,0.216
16,ATGCGTGC,-0.0193
17,ATCCTAGC,-0.118
18,GCTGTCCA,0.159
19,AAATGGAC,0.338
20,ATTTGTCG,0.451
21,TGGCTACA,0.0201
22,CTCGAACC,-0.0331
23,AGGAAATC,0.0408
24,ACGGTTCT,-0.0415
25,GTAGACAC,0.0944

row,Sequence,PBM E-score
1,ACTGGACC,-0.137
2,ATACGACA,0.133
3,CGATGCAC,-0.295
4,AGAGTCCT,-0.0894
5,ACGACACG,0.206
6,AGCACCAA,0.0195
7,TCGACAAA,0.378
8,CCGACAAG,0.13
9,TCGGCCGA,0.31
10,AGTCCAAA,0.214
11,ACATAAAT,0.307
12,ATAGCATG,-0.207
13,ACATTTAC,0.333
14,TGAGGAAA,0.0866
15,AAGCAAGT,0.00084
16,GAGACATC,0.265
17,ATACAAAT,0.335
18,AGACAGAA,0.00949
19,TAGCAAAA,0.124
20,AGACACAG,0.131
21,GACATTCA,0.449
22,ACTAAAAG,0.0984
23,ATTAGAGA,0.00489
24,CGCAGACC,-0.123
25,CCTTGCCG,-0.0395

row,Sequence,PBM E-score
1,GTACAATA,0.332
2,TATTAATA,-0.134
3,AGGGACAC,0.45
4,CTACATTA,0.00564
5,ATCCCGAT,0.125
6,ATTTACTA,0.206
7,TGTCCACA,0.455
8,GAGTAATC,-0.128
9,ACTGTCGG,-0.0418
10,CTTTGTTC,0.0603
11,GGACATCC,0.475
12,AATTCTCT,-0.229
13,GCATTTTA,0.109
14,GAATGTGA,0.076
15,AAAAATTC,0.182
16,ATAATGTG,-0.0687
17,CGCTGACA,0.314
18,AGTCGAGA,0.0774
19,CCAAAAGC,0.0259
20,ATATTGCC,0.0437
21,AGAGTAAA,-0.0814
22,AAAGATAT,0.113
23,GAGTTCCC,0.0462
24,AAGTTGAT,0.016
25,CAGGGACG,0.165

row,Sequence,PBM E-score
1,GAGGACCC,-0.218
2,GGCCGAAC,-0.239
3,GCGCCTAA,0.129
4,CTCCGGAA,0.0926
5,CGGTACAG,0.054
6,CGTGTGTC,0.0945
7,GACATACA,0.414
8,AGGTCGCC,-0.164
9,CGAAGATC,-0.0505
10,CGGGACGA,0.115
11,AGTACAAG,0.251
12,GTGATTGA,0.128
13,ACACATGT,0.238
14,CATATGTA,0.245
15,GCTTCTAC,-0.0502
16,ACATATGT,0.28
17,CCGAGATC,0.0634
18,TCACATAA,-0.0221
19,CCCTTGTC,0.204
20,GCCGCCTA,-0.173
21,AATGGGAC,0.0849
22,TCCTTGCA,0.0515
23,ATTTCTCG,0.255
24,GATCGGCC,-0.0564
25,GGGTACAA,0.198

row,Sequence,PBM E-score
1,ACATTTTC,0.337
2,ACGTCGCG,0.138
3,GTCCAAAC,0.175
4,ATGTCATC,0.341
5,AGACATAT,0.47
6,ACACCTAC,-0.04
7,CCATTGTA,0.193
8,ATGACAGC,0.149
9,AATGTCAT,0.46
10,GCACAAAC,0.0596
11,AAGGCTAG,0.0752
12,TGACAAAA,0.402
13,CGACATTA,0.386
14,GTGCAACA,-0.164
15,AACGTCAG,-0.248
16,CCCCAATC,-0.222
17,ACATTGGC,-0.0178
18,CCATTTGA,-0.0557
19,CGCTTGTC,0.345
20,TAACAACA,0.0839
21,CGTACAAG,0.0872
22,CACGGACC,0.0127
23,CCGCTCAC,-0.22
24,AGGACGAT,-0.0393
